Molecules are shown by their SMILES. Where a name gives a salt, the structure may show the parent alone.

The experiment relates to Staphylococcus aureus Sa2 (MRSA, cystic fibrosis isolate). The experiment can be described thus: growth reduction vs untreated control (viable cell count); higher = stronger antibacterial activity; extreme values may be limits of the assay. The following applies: 0.1 mM; 24 h. As to the method:
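Single-dose screen of the MedChem Express Drug Repurposing Library (0.1 mM, 1% DMSO) against planktonic MRSA S. aureus Sa2 (CF isolate) in TSB in 96-well plates, 37 °C aerobic, 24 h. Assays were run in triplicate and repeated twice.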
With `CN1C(C(=O)Nc2ccccn2)=C(O)c2sc(Cl)cc2S1(=O)=O` [Lornoxicam], the growth reduction is 98%.
The value for `CNC(=O)c1cc(Oc2ccc(NC(=O)Nc3ccc(Cl)c(C(F)(F)F)c3)c(F)c2)ccn1` [Regorafenib (monohydrate)] was 98%; that for `N=C(N)c1ccc(OCCCCCOc2ccc(C(=N)N)cc2)cc1` [Pentamidine (isethionate)] was 100%; that for `CCc1nc(-c2cccc(C)c2)c(-c2ccnc(NC(=O)c3ccccc3)c2)s1` was 100%.
Consider `CN(C(=O)CN(CCO)CC(=O)N(C)C(C)(C)Cc1ccccc1)C(C)(C)Cc1ccccc1` [Oxethazaine], for which the growth reduction came to 100%.
On to `CC1=C(C)C(=O)C(CCCCCCCCCC[P+](c2ccccc2)(c2ccccc2)c2ccccc2)=CC1=O` [Visomitin], for which the growth reduction was determined as 100%.
`CNC(=O)c1cc(Oc2ccc(NC(=O)Nc3ccc(Cl)c(C(F)(F)F)c3)c(F)c2)ccn1` [Regorafenib (Hydrochloride)] yielded a growth reduction of 100%.
Compound `C=CC(=O)Nc1cc(Nc2nccc(-c3cn(C4CC4)c4ccccc34)n2)c(OC)cc1N(C)CCN(C)C` [Almonertinib (hydrochloride)] came in with a growth reduction of 100%.
`CC(=O)[C@]1(O)Cc2c(O)c3c(c(O)c2[C@@H](O[C@H]2C[C@H](N)[C@H](O)[C@H](C)O2)C1)C(=O)c1ccccc1C3=O` [Idarubicin (hydrochloride)] had a growth reduction of 100%.
The compound `CC(O)c1cc(C(=O)N[C@@H](C)Cn2ccc(-c3ccc(C#N)c(Cl)c3)n2)n[nH]1` (stereo not given in full) [Darolutamide] showed a growth reduction of 100%.
Turning to `Cc1noc(-c2ccc(-c3ccc(C4(C(=O)O)CC4)cc3)cc2)c1NC(=O)O[C@H](C)c1ccccc1`, the growth reduction is 100%.
In turn, `NC(N)=NC(=O)c1nc(Cl)c(N2CCCCCC2)nc1N` [5-(N,N-Hexamethylene)-amiloride] registered a growth reduction of 100%.
In the case of `C[C@H]1CNCCCN1S(=O)(=O)c1cccc2cncc(F)c12` [Ripasudil], the growth reduction turned out to be 100%.
In turn, `CC1=C(/C=C/C(C)=C/C=C/C(C)=C/C(=O)Nc2ccc(O)cc2)C(C)(C)CCC1` [Fenretinide] displayed a growth reduction of 100%.
In turn, `O=C(c1ccc(F)c(F)c1Nc1ccc(I)cc1F)N1CC(O)([C@@H]2CCCCN2)C1` [Cobimetinib] had a growth reduction of 100%.
Regarding `CC[C@H]1[C@@H](O)[C@@H]2[C@H](CC[C@]3(C)[C@@H]([C@H](C)CCC(=O)O)CC[C@@H]23)[C@@]2(C)CC[C@@H](O)C[C@@H]12` [Obeticholic acid], the growth reduction worked out at 98%.
`CN(CCCCCCCCCCN(C)C(=O)Oc1cccc([N+](C)(C)C)c1)C(=O)Oc1cccc([N+](C)(C)C)c1` [Demecarium Bromide]: the growth reduction stood at 98%.
Regarding `C[C@@H](NCCCc1cccc(C(F)(F)F)c1)c1cccc2ccccc12` [Cinacalcet (hydrochloride)], the growth reduction was determined as 100%.
The value for `CC1(C)CCC(C)(C)c2cc(NC(=O)c3ccc(C(=O)O)cc3)ccc21` [Tamibarotene] was 100%; that for `CC1(C)CC=C(c2nc(C3CC(C)(C)OC(C)(C)C3)ccc2NC(=O)c2nc(C#N)c[nH]2)CC1` [Edicotinib] was 100%; that for `OCc1cc([C@@H](O)CNCCCCCCOCCOCc2c(Cl)cccc2Cl)ccc1O` [Vilanterol] was 100%.
As for `CC(C)OC(=O)CCC/C=C\C[C@@H]1[C@@H](/C=C/[C@@H](O)COc2cccc(C(F)(F)F)c2)[C@H](O)C[C@@H]1O` [Travoprost], the figure is 100%; as for `COc1cc2c(Nc3ccc(Cl)c(Cl)c3F)ncnc2cc1OC[C@@H]1C[C@@H]2CN(C)C[C@@H]2C1` [Tesevatinib], 100%; as for `Cc1cccc(/C=N/Nc2cc(N3CCOCC3)nc(OCCc3ccccn3)n2)c1` [Apilimod], 93%.
Compound `Cc1c(Cl)cccc1Nc1ccccc1C(=O)O` [Tolfenamic Acid] gave a growth reduction of 99%.
Compound `CCCCCOc1ccccc1/C(=C\SC)n1ccnc1` [Neticonazole] gave a growth reduction of 100%.
`Cc1ccc([C@@H]2O[C@H](CO)[C@@H](O)[C@H](O)[C@H]2O)cc1Cc1ccc(-c2ccc(F)cc2)s1` [Canagliflozin] yielded a growth reduction of 100%.
Turning to `Cn1ncc(Cl)c1-c1cc(C(=O)N[C@H](CN)Cc2cccc(F)c2)sc1Cl` [Afuresertib], the growth reduction was found to be 100%.
In turn, `C=CC(=O)Nc1cccc(Oc2nc(Nc3ccc(N4CCN(C)CC4)c(F)c3)nc3[nH]ccc23)c1` [Avitinib (maleate)] registered a growth reduction of 99%.
The compound `Cc1ccc(NC(=O)c2ccc(CN3CCN(C)CC3)cc2)cc1Nc1nc(-c2cccnc2)cs1` [Masitinib (mesylate)] displayed a growth reduction of 100%.
As for `COc1cc([C@@H]2c3cc4c(cc3[C@@H](O[C@@H]3O[C@@H]5CO[C@@H](c6cccs6)O[C@H]5[C@H](O)[C@H]3O)[C@H]3COC(=O)[C@H]23)OCO4)cc(OC)c1O` [Teniposide], the growth reduction was determined as 100%.
The compound `CCOC(=O)Nc1ccc(NCc2ccc(F)cc2)nc1N` [Flupirtine (Maleate)] displayed a growth reduction of 96%.
Take `COc1cc(NCc2ccc3nc(N)nc(N)c3c2C)cc(OC)c1OC` [Trimetrexate]: the growth reduction came to 100%.
As for `C[C@@H](OC[C@@]1(c2ccccc2)CC[C@]2(CCC(=O)N2)CN1)c1cc(C(F)(F)F)cc(C(F)(F)F)c1` [Rolapitant], the figure is 100%; as for `C=CCNc1c(O)cc2c(O)c1C[C@@H](C)C[C@H](OC)[C@H](O)[C@@H](C)/C=C(\C)[C@H](OC(N)=O)[C@@H](OC)/C=C\C=C(/C)C(=O)N2` [Retaspimycin (Hydrochloride)], 100%.
`CN[C@H]1CN(c2ccc3c(=O)c(C(=O)O)cn(-c4nccs4)c3n2)C[C@@H]1OC` [Voreloxin (Hydrochloride)] displayed a growth reduction of 100%.
`Clc1ccc(C(c2ccccc2Cl)C(Cl)Cl)cc1` (stereo not given) [Mitotane]: the growth reduction was found to be 100%.
Regarding `C#C[C@]1(O)CC[C@H]2[C@@H]3CCc4cc(O)ccc4[C@H]3CC[C@@]21C` [Ethynyl Estradiol], the growth reduction turned out to be 100%.
Compound `CCOC(=O)[C@H](CCc1ccccc1)N[C@@H](C)C(=O)N1[C@H](C(=O)O)C[C@@H]2CCC[C@@H]21` [Ramipril] had a growth reduction of 92%.
As for `C[C@H](CCC(=O)O)[C@H]1CC[C@H]2[C@@H]3[C@H](O)C[C@@H]4C[C@H](O)CC[C@]4(C)[C@H]3CC[C@]12C` [Chenodeoxycholic Acid], the growth reduction is 99%.
